We go through four compounds from PubChem BioAssay (EPA / NIEHS).

SMILES strings stand for the structures. Activity calls are given as the source filed them. Rule for the calls: active = hit-call score of the fitted dose curve at least 0.9, where 1 is the maximum; inactive = score below 0.9.

Read-out in the assay: matrix metalloproteinase-1 (MMP1), MMP1 (gene 4312)
Nature of the assay: LTEA_HepaRG_MMP1: Life Technologies and Expression Analysis (LTEA) Assay for matrix metalloproteinase-1 (MMP1) using HepaRG (AID 2283658). As to conditions: mRNA level, 48 h; actives raise or lower the signal. Put shortly: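 Bidirectional concentration-response fitting relative to 0.5% DMSO gives the endpoint, derived from MMP1 mRNA levels (qRT-PCR) in human HepaRG cells treated 48 h with chemicals up to 100 uM.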
As for `Oc1cccc2cccnc12`, the outcome was inactive.

On to `O=C(O)C(F)(F)C(F)(F)C(F)(F)C(F)(F)C(F)(F)C(F)(F)C(F)(F)C(F)(F)C(F)(F)C(F)(F)F`, for which the compound was called inactive.

Consider `ClC1(Cl)C2(Cl)C3(Cl)C4(Cl)C(Cl)(Cl)C5(Cl)C3(Cl)C1(Cl)C5(Cl)C24Cl` (centres undefined), for which the compound was called inactive.

Turning to `NC(=O)O`, the compound was classed as inactive.
